# From PubChem
# A selection: hits, their analogues and other compounds. The true share with any hit is near 8.7%.
# BAZ2B inh: BAZ2B (human) inhibition. AlphaScreen BAZ2B-H3K14Ac peptide displacement. Potency, µM (series often up to 114 µM), for the others: at the top dose activity change, negative = inhibition, actives largely listed as inhibitors. actives 4.4% (n = 360,000). AID 504333; also: % is scaled to controls: 0 for no effect and ±100 for the full control effect; nearly all actives have a fitted effect of over 60% in size
#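 Complex of BAZ2B and biotin-H3K14Ac (50 nM apiece) forms over 30 min at RT, then faces library compounds up to 110 uM for another 30 min; AlphaScreen beads added, 20 min dark incubation, luminescence read.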
# HP1b binding inh: blocks HP1-beta chromodomain binding to methylated histone tails; P83916; AlphaScreen HP1-beta / biotin-H3K9me3 peptide binding; Potency, µM (titrated, usually from 114 µM), for inactives: at the highest dose activity change, negative = inhibition, most hits filed as inhibitors; actives 0.56% (n = 390,000); AID 540317; also: nearly all actives have a fitted effect of over 70% in size
#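 Compound inhibition of the preformed complex between 50 nM HP1-beta and 50 nM biotinylated H3K9me3 peptide was read by AlphaScreen. Buffer was PBS pH 7.4 with 0.01% Tween-20. Incubations ran 30 min at room temperature, with 10 ug/mL donor/acceptor beads.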
# ALOX12 inh: inhibitors of human 12S-lipoxygenase ALOX12 | actives 1.1% (n = 580,000) | AID 1671190 | Potency, µM (highest dose often 108 µM), for the others: at the highest dose activity change, negative = inhibition, most hits filed as inhibitors | P18054 | purified 12hLO, xylenol orange hydroperoxide absorbance; also: % is scaled to controls: 0 for no effect and ±100 for the full control effect
#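 Purified human 12hLO (150 nM final) in 25 mM Hepes, 0.01% Triton X-100, pH 7.0 was preincubated 15 min at room temperature with compound. Then 40 uM arachidonic acid was added, 30 min. Hydroperoxide was read by Fe-XO absorbance ratio 573/405 nm.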
# Sfp inh: blocks B. subtilis Sfp PPTase activity; Biochemical Sfp PPTase activity, qHTS; Potency, µM, for inactives: largest response in the series, negative = inhibition, most hits filed as inhibitors; actives 3.5% (n = 310,000);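 also: the enzyme is Sfp with the accession as filed and its product quenches rhodamine fluorescence; 0% = enzyme reaction without inhibitor and -100% = no enzyme wells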
#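 Compounds were incubated with enzyme (final 15 nM) for 15 min at room temperature before substrate addition started the reaction. Fluorescence at 525 nm excitation, 598 nm emission was recorded immediately and after 30 minutes.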
# G9a block: blocks human histone lysine methyltransferase G9a. actives 8.8% (n = 350,000). G9a H3K9 monomethylation, AlphaScreen, 2 h. Potency, µM (titrated, usually from 102 µM), for the others: top-dose activity, negative = inhibition, hits mostly inhibitors. AID 504332; also: % is scaled to controls: 0 for no effect and ±100 for the full control effect; nearly all actives have a fitted effect of over 75% in size
#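 Readings reflect AlphaScreen signal from monomethyl-H3K9 antibody detection. HMT at 20 nM; substrate b-H3K9 500 nM; cofactor SAM 20 uM; 2 h RT reaction; compounds tested as titrations in qHTS with 15 min preincubation.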
# JMJD2A Tudor: inhibitors of human JMJD2A Tudor domain | O75164 | AlphaScreen JMJD2A-Tudor / H3K4me3 peptide binding | Potency, µM (highest dose often 114 µM), for inactives: top-dose activity change, negative = inhibition, hits mostly inhibitors | actives 4.4% (n = 390,000) | AID 504339; also: % is scaled to controls: 0 for no effect and ±100 for the full control effect; nearly all actives have a fitted effect of over 50% in size
# * = called active by the depositor; ? = inconclusive; nt = no result given; [ ] = remark or other dose. Calls follow the shape of the dose curve; as a rule, active = well fitted curve in the direction sought with a large enough effect; inconclusive = small, poorly fitted or top-dose-only effect, or another doubt; inactive = no such curve, though single readings can be large; an effect the other way counts as inactive or inconclusive. Potency is read from the fitted curve at half-maximal effect.
SMILES,BAZ2B inh,HP1b binding inh,ALOX12 inh,Sfp inh,G9a block,JMJD2A Tudor
O=C(Nc1cccnc1)Nc1ccc(Cl)cc1Cl,-19%,42%,25µM*,-11%,50µM*,?
O=C(O)c1cccc(NC2=Nc3cccc4cccc2c34)c1,-3%,17%,?,20%,?,-10%
Cc1cccc(CNC(=O)CN2C(=O)CN(C(=O)NCc3ccccc3)c3ccccc32)c1,nt,nt,4%,nt,nt,nt
CN(C1CCS(=O)(=O)C1)S(=O)C12CC3CC(CC(C3)C1)C2 (stereo not drawn),-1%,49%,?,-10%,11µM*,-20%
CC(OC(=O)c1cc2ccccc2o1)C(=O)NC1(C#N)CCCCC1 (stereo not drawn),nt,nt,-18%,nt,nt,nt
CCOc1cc(C(=S)N2CCOCC2)ccc1OC,1%,-18%,?,-30%,10µM*,-17%
CCN(CC(=O)Nc1ccccc1OC)CC(=O)Nc1ccccc1-c1ccccc1,28µM*,?,-22%,35µM*,50µM*,2.2µM*
NC(=O)/C=C/C(=O)Nc1ccc(Cl)cc1,-19%,-26%,-1%,-10%,11µM*,-35%
CCC1C/C(=C/c2ccco2)C(=O)/C(=C/c2ccco2)C1 (stereo not drawn),28µM*,nt,nt,32µM*,32µM*,nt
N#CC1=C(N)n2ncnc2NC1c1ccc(Cl)cc1Cl (stereo not drawn),nt,nt,-25%,nt,nt,nt
Nc1c(NCc2ccccc2)c(=O)[nH]c(=O)n1Cc1ccccc1,0%,22%,nt,?,26%[59 µM],-17%
COc1ccccc1N=Nc1c(C)[nH][nH]c1=O,?,-3%,0%,-19%,35µM*,-28%
O=C(c1cc([N+](=O)[O-])ccc1Cl)N1c2ccccc2Sc2ccccc21,?,-34%,-10%,-11%,8.9µM*,?
CC(C)c1ccc(-c2csc(N=C(N)N)n2)cc1,nt,nt,-1%,nt,nt,nt
CCc1nc2c(sc3nc4c(cc32)COC(C)(C)C4)c(=O)n1Cc1ccco1,?,-15%,?,3.5µM*,?,-27%
S=c1[nH]ncn1/N=C/c1ccccc1,-8%,42%,?,?,26%[2.33 µM],6.3µM*
N#CC1(C(=O)Nc2cccc(Cl)c2)CCCC1,nt,nt,4%,nt,nt,nt
COc1cc2sc(-c3ccccc3OC)c(-c3ccc(OCCN4CCOCC4)cc3)c2cc1OC,nt,?,nt,nt,nt,32µM*
COCC(=O)N[C@@H]1CN(Cc2cccc(F)c2F)C[C@H]1CO,nt,nt,77%,nt,nt,nt
Cc1ccc(-n2nnnc2SCC(=O)N2CCc3ccccc3C2)cc1,8%,40%,23%,2%,?,1%
CC1(C(=O)NS(=O)(=O)c2cccc(F)c2)CCN1C(=O)c1ccccc1CCc1ccccc1 (stereo not drawn),nt,nt,7.1µM*,nt,nt,nt
Cc1ccc(-c2csc(/C(C#N)=C/Nc3ccc4c(c3)OCCO4)n2)cc1,-22%,18%,-7%,7%,-14%,-21%
CCOc1ccc(NC2c3ccccc3C(=O)N2Cc2ccc3c(c2)OCO3)cc1 (stereo not drawn),16µM*,?,-12%,1%,35µM*,45µM*
C=CCOc1ccc(/C=C2\SC(=S)N(NS(=O)(=O)c3ccc(C)cc3)C2=O)cc1,40µM*,?,?,-3%,15%[2.33 µM],50µM*
Nc1nc2c(s1)C(c1cccc(F)c1)CC(=O)N2 (stereo not drawn),nt,nt,16µM*,nt,nt,nt
COc1ccccc1N(CC(=O)NCc1ccco1)S(=O)(=O)c1ccc(C)cc1,45µM*,45µM*,4%,56µM*,32µM*,35µM*
Cc1cccc(-n2ccnc2SCC(=O)O)c1C,-6%,35%,2%,9%,-27%,-13%
CCCN1C(=O)/C(=C/c2ccc(C)o2)NC1=S,?,nt,nt,20µM*,7.9µM*,nt
CCC(=O)NC(=S)NNC(=O)c1ccccc1[N+](=O)[O-],?,38%,3%,10µM*,3.2µM*,-9%
